This note sets out measurements from PubChem BioAssay (NCATS).

A word on the viability: it is a read-out of living cells in per cent, often relative to untreated cells.

Results filed as inconclusive are left out. Unmarked numbers belong to inactive results. Active and inactive are the calls of the source. Calls follow the shape of the dose curve; as a rule, active = well fitted cell-killing curve with a large enough effect; inconclusive = small, poorly fitted or top-dose-only effect; inactive = flat fitted curve, though single readings scatter.
Potency is read from the fitted curve at half-maximal effect.

This test can be described thus: Quantitative highthroughput screen to assess conditional lethalithy of P12 Ichikawa cells grown in Human Plasma-Like Medium with dialyzed fetal bovine serum (HPLM+ds) (AID 1963879). Also: nearly all actives have a fitted effect of over 35% in size. The settings on record: ATP luminescence, 48 h; Potency: viability; series mostly up to 45.8 µM; viability: at the top concentration. The text has this:
Assay Provider: Jason Cantor Ph.D.
Department of Biochemistry
University of Wisconsin-Madison, Madison, WI, USA
Chemical screening studies have identified drug sensitivities across hundreds of cancer cell lines but most putative therapeutics fail to translate. Discovery and development of drug candidates in models that more accurately reflect nutrient levels in human blood is a major challenge. Here we performed high-throughput screens in conventional versus Human Plasma-Like Medium (HPLM) to identify compounds that were "missed" when screening using the artificial culture condition. Sets of conditional anticancer compounds spanned phases of clinical development and included non-oncology drugs were assessed. […] We also traced conditional phenotypes for several chemotherapeutics to availability of HPLM-specific metabolites and confirmed others for compounds whose reported targets are encoded by nonessential genes. Our findings establish generalizable strategies for exploiting conditional lethality in HPLM to reveal therapeutic candidates and mechanisms of action in cancer cells.
Described herein are the results of each viability screens against three cell lines: NOMO1 (an acute myeloid leukemia cell line); P12-Ichikawa (a T-cell acute lymphoblastic leukemia); and SEM (a B-cell ALL). Each assay was screened using 3 different cell culture media: homemade human plasma-Like medium with 10% dialyzed fetal bovine serum (HPLM+ds); RPMI1640 with 10% untreated FBS and 5mM glucose (RPMI+s); and RPMI1640 with 10% dialyzed fetal bovine serum and 5 mM glucose (RPMI+ds).
PROTOCOL TABLE (as described by Inglese J, Shamu CE and Guy RK. 2007)
SEQUENCE No. (e.g., 1, 2, 3, etc.); […] (e.g., Cells, Incubation, Reagent, etc.); VALUE and DESCRIPTION.
1; Cells; 5 uL; white, solid bottom 1536-well Greiner assay plate.
2; Compounds; 23 nL; Kalypsis pin tool (Wako USA) equipped with a 1536-well pin head to transfer to the assay plates.
3; Incubation; 48 hours; 37C incubation.
4; Reagent; 3 uL; CellTiter Glo (Promega).
5; Incubation; 5 min, room temperature
6; Detection; Luminescence, Viewlux PerkinElmer.
NOTES (numbers refer to Sequence numbers above)
1. Briefly, 5 ul of cell reagent was dispensed using a Multidrop Combi Dispenser. The NOMO1 and SEM cells were plated at 500 cells/well and the P12-Ichikawa line at 1000 cells/well.
2. After seeding the cells, 23 nL of MIPE 4.1 library compounds (in DMSO) were added to each plate using a Kalypsys 1536 Pintool dispenser. Bortezomib at final concentration of […] and DMSO were added to each plate as positive and negative controls respectively. For each screen, MIPE 4.1 compounds were added over an eleven-point concentration range […] in 3-fold dilutions.
3. Each plate was covered with a stainless steel gasketed lid to prevent evaporation and incubated for 48 hour at 37C, 95% relative humidity, and 5% CO2.
4-5. Three microliter CellTilter-GloTM luminescent substrate mix (Promega) reagent was added to the assay plate and incubated at room temperature for 5 min.
6. The luminescence signal was measured using a ViewLux (PerkinElmer) multiplate reader with a 2 second exposure time per plate. Data for each compound were normalized as percent viability such that measurements for DMSO and the empty well controls in each plate were defined as 100% and 0%, respectively.
As to `O=C1c2c(O)ccc(O)c2C(=O)c2c(NCCNCCO)ccc(NCCNCCO)c21`, the Potency was 0.296 µM (active).
Still for that read-out and setting: as for `CC(=O)N1CCN(c2ccc(OCc3nn(C)c(C)c3-c3cccc4c(CCCOc5cccc6ccccc56)c(C(=O)O)n(Cc5cccnc5)c34)cc2)CC1`, the figure is 10.5 µM (active); as for `Nc1cc(C(F)(F)F)c(-c2cc(N3CCOCC3)nc(N3CCOCC3)n2)cn1`, 1.32 µM (active).
Take `COc1ccnc2[nH]cc(C(=O)C(=O)N3CCN(C(=O)c4ccccc4)C[C@@H]3C)c12`: the “viability” value is 102%.
Consider `O=C(O)C=Cc1ccc(O)c(O)c1`, for which the Potency was 26.4 µM (active).
In the case of `CC(C)(Sc1ccc(CCN(CCCCC2CCCCC2)C(=O)NC2CCCCC2)cc1)C(=O)O`, the “viability” value was 86.4%.
With `CC1=C(C(=O)O)N2C(=O)[C@@H](NC(=O)C(N)c3ccccc3)[C@H]2SC1` (stereo not given in full), the “viability” value is 103%.
In the case of `Clc1ccc(-c2nc3sccn3c2C=NOCc2ccc(Cl)c(Cl)c2)cc1`, the “viability” value was 98%.
On the same count and under the same terms, as for `CCn1cc(C(=O)O)c(=O)c2cc(F)c(N3CCNC(C)C3)c(F)c21` (stereo not given), the figure is 97.2%; as for `CC[N+](CC)(CC)CCOc1cccc(OCC[N+](CC)(CC)CC)c1OCC[N+](CC)(CC)CC`, 98.1%.
`CCOC(=O)[C@H](CCc1ccccc1)N[C@H]1CS[C@H](c2cccs2)CN(CC(=O)O)C1=O`: the Potency was 8.33 µM (active).
For the molecule `CC[C@H]1OC(=O)[C@H](C)[C@@H](O[C@H]2C[C@@](C)(OC)[C@@H](O)[C@H](C)O2)[C@H](C)[C@@H](O[C@@H]2O[C@H](C)C[C@H](N(C)C)[C@@H]2O)[C@](C)(OC)C[C@@H](C)C(=O)[C@H](C)[C@@H](O)[C@]1(C)O`, the “viability” value was 99.2%.
As to `CN(Cc1cc(Br)cc(Br)c1N)C1CCCCC1`, the “viability” value was 98.7%.
On to `Cn1cc(CNCC2CCN(c3ncc(C(=O)NO)cn3)CC2)c2ccccc21`, for which the Potency is 0.264 µM (active).
As for `CON(C)C(=O)N1N=C(c2cc(F)ccc2F)S[C@@]1(CCCN)c1ccccc1`, the Potency was 0.0263 µM (active).
Take `CC(C)(C)[C@H](NC(=O)c1ccc(N)c(Cl)c1)C(=O)N1CCC[C@@H]1C(=O)N[C@H](C#N)CC(=O)O`: the Potency was 0.372 µM (active).
As for `CCC[C@H](N[C@@H](C)C(=O)N1[C@@H]2CCCC[C@H]2C[C@H]1C(=O)O)C(=O)OCC`, the “viability” value was 84.2%.
Regarding `C[C@]12CC[C@H](O)CC1=CC[C@@H]1[C@H]2CC[C@]2(C)C(c3cccnc3)=CC[C@H]12`, the “viability” value was 98.7% [at 23.2 µM].
The same measure, in the same setting: as for `CN(c1nccc(=O)[nH]1)C1CCN(c2nc3ccccc3n2Cc2ccc(F)cc2)CC1`, the figure is 93.8%; as for `CNC(=O)c1ccc(N2C(=S)N(c3ccc(C#N)c(C(F)(F)F)c3)C(=O)C2(C)C)cc1F`, 91.7%.
With `COC(=O)Nc1cc(Nc2cc(NC3CC3)c3ncc(C#N)n3n2)c(Cl)c(N2CCN(C)CC2)c1`, the Potency was 20.9 µM (active).
Take `COc1ccc(C(=O)CC(=O)c2ccc(C(C)(C)C)cc2)cc1`: the “viability” value was 90.8%.
Take `O=C(Nc1cccc(Br)c1)c1cccc(S(=O)(=O)N2CCCCCC2)c1`: the “viability” value is 85.7%.
As for `NS(=O)(=O)c1ccc(Nc2nc(OCC3CCCCC3)c3[nH]cnc3n2)cc1`, the Potency was 0.0469 µM (active).
Consider `CN(C)CC[C@H](CSc1ccccc1)Nc1ccc(S(=O)(=O)NC(=O)c2ccc(N3CCN(Cc4ccccc4-c4ccc(Cl)cc4)CC3)cc2)cc1[N+](=O)[O-]`, for which the Potency is 1.48 µM (active).
On to `OCC(O)C(O)C(O)CO` (stereo not given), for which the “viability” value is 100%.
Consider `CCOc1ccc(Nc2nc(-c3c(C)nc4ccccn34)cs2)cc1`, for which the Potency is 0.0469 µM (active).
`OC[C@H]1OC(O)C[C@@H](O)[C@H]1O` (stereo not given in full): the “viability” value is 88.1%.
As for `CCCc1cc(C(N)=S)ccn1`, the “viability” value was 98.9%.
For `Cc1ccc(S(=O)(=O)OCC(=O)Nc2ccc(C(=O)O)c(O)c2)cc1`, the Potency is 23.5 µM (active).
Regarding `COc1ccnc(CS(=O)c2nc3ccc(OC(F)F)cc3[nH]2)c1OC` (stereo not given), the “viability” value is 96.3%.
As to `CCc1cc(C(C)=NOCc2ccc(C3CCCCC3)c(C(F)(F)F)c2)ccc1CN1CC(C(=O)O)C1`, the Potency was 8.33 µM (active).
On to `Oc1ccc([C@@H]2Oc3ccc(O)cc3[C@@H]3CCC[C@@H]32)cc1`, for which the Potency was 13.2 µM (active).
Same read-out and setting: under `CCOc1cc(CC(=O)N[C@@H](CC(C)C)c2ccccc2N2CCCCC2)ccc1C(=O)O` stands 2.35 µM (active).
The same measure, in the same setting: as for `COc1ccc(-c2oc3cc(OC)ccc3c2C(=O)c2ccc(C#N)cc2)cc1`, the figure is 1.87 µM (active).
On to `Cc1oc(=O)oc1CN1CCN(c2cc3c(cc2F)c(=O)c(C(=O)O)c2n3C(C)S2)CC1` (stereo not given), for which the “viability” value was 96.2%.
With `COc1cc2c(cc1OC)[C@@H]1C(=O)c3ccc4c(c3O[C@@H]1CO2)C=CC(C)(C)O4`, the Potency was 18.7 µM (active).
As for `CCc1cccc(CC)c1NC(=O)N1Cc2[nH]nc(NC(=O)c3ccc(N4CCN(C)CC4)cc3)c2C1`, the Potency is 1.87 µM (active).
Consider `C[C@]12CC[C@@H]3c4ccc(O)cc4CC[C@H]3[C@H]1[C@@H](O)[C@@H](O)[C@H]2O`, for which the “viability” value was 104%.
As to `CO[C@H]1C=CO[C@@]2(C)Oc3c(C)c(O)c4c(O)c(c5c(c4c3C2=O)NC2(CCN(CC(C)C)CC2)N=5)=NC(=O)C(C)=CC=C[C@H](C)[C@H](O)[C@@H](C)[C@@H](O)[C@@H](C)[C@H](OC(C)=O)[C@H]1C`, the “viability” value is 88.4%.
